Experimental findings from ChEMBL document CHEMBL3988442, “University of Dundee, Small-Polar-MMV Screening Library” (2021) are described below.

In the assay the target is AMP-activated protein kinase, AMPK (Homo sapiens) (UniProt P54646+O43741+P54619+Q9UGJ0+Q9Y478+Q13131+Q9UGI9). The assay is described as follows: AMP-dependent Kinase enzyme assay. An in vitro enzyme assay that detects ADP turnover that is directly proportional to AMPK activity. This uses naive AMPK that is activated during the assay with MK-8722. The settings on record: 30 µM. Details: scale not given: direction of the effect not stated beside the values. It is filed as functional.
Turning to `CCN(CC)c1ncccc1CNCc1cc2ccccc2s1`, the Percent Effect is -4.57%.

As for `CN(C)CCNC(=O)CCC1CCN(C(=O)c2ccc(Cl)cc2O)CC1`, the Percent Effect was 9.06%.

`Cc1nc(CCN(C)C(=O)CN2CCCCCC2)no1`: the Percent Effect turned out to be 1.14%.

For `CN1CCN(C2CCN(Cc3cn4ccccc4n3)CC2)C1=O`, the Percent Effect was found to be 41.9%.

For `O=C(CC1CCCC1)NCCNCc1cccc2c1OCCO2`, the Percent Effect was -3.45%.

For the compound `COC(=O)c1ccc(N2CCN(C(=O)CCCc3cn[nH]c3)CC2)cc1`, the Percent Effect came out at 6%.

Consider `Cc1noc(C)c1CCc1nc(C2CCOC2)no1` (stereo not given), for which the Percent Effect was -7.75%.

In the case of `Cn1ccnc1C(O)c1ccccc1N1CCN(CC2CCCC2)CC1` (stereo not given), the Percent Effect is 16.2%.

With `CCCc1nnc(N2CCC(N3CCCC3)CC2)o1`, the Percent Effect is -4.2%.

For `CC(=O)N[C@H]1CCO[C@@H](c2cccc(NC(=O)C(C)(C)C)c2)C1`, the Percent Effect was 7.76%.

`O=C(NC1CCCC1)c1cc(Cn2cnc3ccccc32)on1`: the Percent Effect is 0.401%.

Take `CSc1nccc(N2CCC3(CCCN(Cc4ccc(F)cc4)C3)C2)n1` (stereo not given): the Percent Effect was found to be 3.61%.

With `CCN(CC)c1nc2sc(C(=O)N3CCNC(=O)C3)cc2s1`, the Percent Effect was 3.77%.

As for `Cc1noc(-c2ccc(N(C)Cc3ccncn3)nc2)n1`, the Percent Effect worked out at 0.463%.

For `CC(NC(=O)C1CC1)C(=O)N(C)Cc1ccsc1` (stereo not given), the Percent Effect was -1.9%.

For the compound `CCOc1ccc(Cl)cc1CCNC(=O)c1ccc(=O)n(C)c1`, the Percent Effect was 7.18%.

`Cc1cc(NC(=O)NCCC(=O)N2CCCc3ccccc32)no1`: the Percent Effect is -0.372%.

On to `CCN1CCN(c2ccccc2NC(=O)NCc2ccon2)CC1`, for which the Percent Effect was found to be 2.14%.

For `CCc1ccc(C(=O)NC[C@H]2CCCN2C(=O)c2ccc(CC)o2)o1`, the Percent Effect is -0.868%.

Consider `Cc1nnc(CN(C)CC(=O)N2CCCC(C)CC2)n1C` (stereo not given), for which the Percent Effect came out at 0.221%.

For the compound `COc1ccc(CC2(CO)CCN(c3cc(C(N)=O)ccn3)CC2)cc1`, the Percent Effect amounted to 8.7%.

As to `Cc1cc(-c2cc3nc(C)c(C)c(NCC4COCCO4)n3n2)no1` (stereo not given), the Percent Effect worked out at 17.6%.

For `Cc1ccc(C(=O)NC2CCN(C)CC2)cc1N(C)S(C)(=O)=O`, the Percent Effect was -1.82%.

With `CC(C)(C)c1ccc(C(=O)C2CCCN(C(=O)CNS(C)(=O)=O)C2)cc1` (stereo not given), the Percent Effect was 0.896%.

For `Cc1nc(CN(C)S(=O)(=O)c2ccccc2Br)no1`, the Percent Effect amounted to 6.12%.

As to `COCCOCC(=O)Nc1nc2c(OC)cc(F)cc2s1`, the Percent Effect came out at 3.08%.

As for `Cc1cccnc1NC(=O)c1ccc(F)c(S(=O)(=O)N2CCC2)c1`, the Percent Effect was -5.84%.

Turning to `CC(C)c1nnc(CN2CCc3ccc(S(N)(=O)=O)cc32)o1`, the Percent Effect was -0.483%.

On to `Cn1cc(N2CCN(c3ccc(C#N)c(Cl)c3)CC2=O)cn1`, for which the Percent Effect is -3.11%.

Consider `CC(C)[C@H]1CN(Cc2ccccn2)C[C@@H]1NC(=O)CCS(C)(=O)=O`, for which the Percent Effect was 9.37%.

For the compound `CNC(=O)c1[nH]nc2c1CN(c1cc(C3CCCNC3)nc(C)n1)CC2` (stereo not given), the Percent Effect was 18.4%.

As to `COC(=O)c1occc1Cn1cc(Br)cn1`, the Percent Effect is -0.99%.

Take `CN1CC(C(=O)NCc2ccc(Br)cc2F)CC1=O` (stereo not given): the Percent Effect came to 8.64%.

In the case of `Cc1cc(=O)n2nc(Oc3cc(Cl)cc(Cl)c3)sc2n1`, the Percent Effect was -4.19%.

For the compound `CCNc1ncc(C(=O)NCc2csc(C)n2)cn1`, the Percent Effect was -2.12%.

As to `FC(F)(F)c1cccc(OC2CCN(Cc3c[nH]cn3)CC2)c1`, the Percent Effect was 18%.

Take `Cn1ccnc1CN1CCN(Cc2cc(-c3ccccc3)no2)CC1`: the Percent Effect was -2.31%.

As for `CN(C)Cc1nc(C(=O)N2CCCC(COc3ccc(F)cc3)C2)cs1` (stereo not given), the Percent Effect worked out at 8.59%.

Turning to `CN(C)C(=O)CN1CCCC(c2nccnc2-c2cccc(Cl)c2)C1` (stereo not given), the Percent Effect stood at 19.9%.

In the case of `Cn1cnnc1C1CCCN(Cc2nc(Cc3ccccc3)no2)C1` (stereo not given), the Percent Effect is 12.2%.
